Assay [1] can be described thus: p53 stabilisation in HPV-positive human cells, imaging, p53-positive nuclei imaging, 24 h, 48 h (AID 1508601). The note with it: 24/48 h.
The target in assay [2] is Cellular tumor antigen p53 (Homo sapiens) (UniProt P04637). The description is as above. The note with it: 24/48 h, stronger effect = higher value.
[3] abbreviates: measured here: cell number at 24 h, Library stock concentration: 80 uM.
Where [4] appears, read: measured here: cell number at 24 h, Library stock concentration: 400 uM.
Where [5] appears, read: measured here: cell number at 24 h, Library stock concentration: 2 mM.
Where [6] appears, read: measured here: cell number at 24 h, Library stock concentration: 3.33 mM.
Where [7] appears, read: measured here: cell number at 24 h, Library stock concentration: 10 mM.
Where [8] appears, read: measured here: cell number at 48 h, Library stock concentration: 80 uM.
The mark [9] stands for this setting: measured here: cell number at 48 h, Library stock concentration: 400 uM.
The mark [10] stands for this setting: measured here: cell number at 48 h, Library stock concentration: 2 mM.
Where [11] appears, read: measured here: cell number at 48 h, Library stock concentration: 3.33 mM.
Where [12] appears, read: measured here: cell number at 48 h, Library stock concentration: 10 mM.
Where [13] appears, read: Library stock concentration: 80 uM.
[14] abbreviates: Library stock concentration: 400 uM.
Setting [15] is: Library stock concentration: 2 mM.
Setting [16] is: Library stock concentration: 3.33 mM.
The mark [17] stands for this setting: Library stock concentration: 10 mM.
[18] abbreviates: measured here: p53 positive nuclei at 24 h, Library stock concentration: 80 uM.
Setting [19] is: measured here: p53 positive nuclei at 24 h, Library stock concentration: 400 uM.
The mark [20] stands for this setting: measured here: p53 positive nuclei at 24 h, Library stock concentration: 2 mM.
Where [21] appears, read: measured here: p53 positive nuclei at 24 h, Library stock concentration: 3.33 mM.
[22] abbreviates: measured here: p53 positive nuclei at 24 h, Library stock concentration: 10 mM.
Setting [23] is: measured here: cell number at 24 h, concentration not given here.
Setting [24] is: measured here: cell number at 48 h, concentration not given here.
Where [25] appears, read: measured here: p53 positive nuclei at 24 h, concentration not given here.

This note sets out measurements from PubChem BioAssay AID1508601 (ICCB-Longwood Screening Facility, Harvard Medical School, 2020).

Screen size: about 5,700 compounds; about 85 (1%) were called active. Rule as the data show it: active = p53-positive nuclei above about 36% (passing the limit was not always enough); inactive = the rest. For the sample, actives were picked, then their nearest neighbours and some compounds at random.

Cellular tumor antigen p53 (Homo sapiens), sequence (P04637 whole entry, looked up): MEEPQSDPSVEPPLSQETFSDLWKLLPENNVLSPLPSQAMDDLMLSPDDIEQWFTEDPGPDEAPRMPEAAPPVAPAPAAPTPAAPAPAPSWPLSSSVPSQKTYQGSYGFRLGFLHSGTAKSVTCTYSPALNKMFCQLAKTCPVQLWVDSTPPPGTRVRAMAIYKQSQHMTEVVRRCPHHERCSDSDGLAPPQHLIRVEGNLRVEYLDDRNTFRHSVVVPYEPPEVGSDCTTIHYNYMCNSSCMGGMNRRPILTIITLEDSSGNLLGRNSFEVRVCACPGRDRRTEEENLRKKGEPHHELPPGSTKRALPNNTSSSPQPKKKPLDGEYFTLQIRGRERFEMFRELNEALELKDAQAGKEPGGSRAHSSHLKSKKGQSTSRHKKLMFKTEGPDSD

As to `CC(C)N(CCCNC(=O)Nc1ccc(C(C)(C)C)cc1)CC1OC(n2cc(Br)c3c(N)ncnc32)C(O)C1O` (stereo unspecified), the nuclei count, normalised in assay [1] (setting [3]) was determined as 105%; in assay [1] (setting [4]), 101%; in assay [1] (setting [5]) it was 103%; in assay [1] (setting [6]), 115%; in assay [1] (setting [7]) it was 101%; in assay [1] (setting [8]), 98.8%. Further, the nuclei count, normalised in assay [1] (setting [9]) amounted to 96.7%; in assay [1] (setting [10]), 94.7%; in assay [1] (setting [11]) it was 110%; in assay [1] (setting [12]) it was 99.9%. For the same compound, the p53-positive nuclei, normalised in assay [2] (setting [13]) was -0.0631% (inactive); in assay [2] (setting [14]), 0.111% (inactive); in assay [2] (setting [15]), 0.291% (inactive); in assay [2] (setting [16]) it was -0.109% (inactive); in assay [2] (setting [17]) it was 0.13% (inactive); in assay [2] (setting [18]), -0.167%. For the same compound, the p53-positive nuclei, normalised in assay [2] (setting [19]) was 0.0144%; in assay [2] (setting [20]), -0.162%; in assay [2] (setting [21]), -0.283%; in assay [2] (setting [22]), -0.163%.

In the case of `CCCC1CC(C(=O)NC(C(C)O)[C@@H]2OC(SC)C(O)C(O)C2O)N(C)C1` (stereo partly specified), the nuclei count, normalised worked out at 101% in assay [1] (setting [6]) and 102% in assay [1] (setting [11]). In addition, the p53-positive nuclei, normalised in assay [2] (setting [16]) was -0.245% (inactive); in assay [2] (setting [21]), -0.267%.

Take `N#CSc1cc(SC#N)c(N)nc1N`: the nuclei count, normalised was determined as 108% in assay [1] (measured here: cell number at 24 h, Library stock concentration: 500 nM); 116% in assay [1] (measured here: cell number at 24 h, Library stock concentration: 1.5 uM); 121% in assay [1] (measured here: cell number at 24 h, Library stock concentration: 4.6 uM); 119% in assay [1] (measured here: cell number at 24 h, Library stock concentration: 13.7 uM); 107% in assay [1] (measured here: cell number at 24 h, Library stock concentration: 41 uM); 114% in assay [1] (measured here: cell number at 24 h, Library stock concentration: 123 uM). In addition, the nuclei count, normalised is 114% in assay [1] (measured here: cell number at 24 h, Library stock concentration: 370 uM); 107% in assay [1] (measured here: cell number at 24 h, Library stock concentration: 1.111 mM); 97.4% in assay [1] (setting [6]); 84.8% in assay [1] (measured here: cell number at 24 h, Library stock concentration: 3.333 mM); 45.2% in assay [1] (setting [7]); 108% in assay [1] (measured here: cell number at 48 h, Library stock concentration: 500 nM). The nuclei count, normalised in assay [1] (measured here: cell number at 48 h, Library stock concentration: 1.5 uM) was determined as 111%; in assay [1] (measured here: cell number at 48 h, Library stock concentration: 4.6 uM), 118%; in assay [1] (measured here: cell number at 48 h, Library stock concentration: 13.7 uM), 113%; in assay [1] (measured here: cell number at 48 h, Library stock concentration: 41 uM), 108%; in assay [1] (measured here: cell number at 48 h, Library stock concentration: 123 uM), 113%; in assay [1] (measured here: cell number at 48 h, Library stock concentration: 370 uM) it was 74.3%. In addition, the nuclei count, normalised in assay [1] (measured here: cell number at 48 h, Library stock concentration: 1.111 mM) was 74.4%; in assay [1] (setting [11]), 103%; in assay [1] (measured here: cell number at 48 h, Library stock concentration: 3.333 mM), 62.1%; in assay [1] (setting [12]) it was 21.8%. Besides, the p53-positive nuclei, normalised is 0.137% (inactive) in assay [2] (Library stock concentration: 500 nM); -0.0213% (inactive) in assay [2] (Library stock concentration: 1.5 uM); -0.102% (inactive) in assay [2] (Library stock concentration: 4.6 uM); 0.047% (inactive) in assay [2] (Library stock concentration: 13.7 uM); 0.227% (inactive) in assay [2] (Library stock concentration: 41 uM); -0.098% (inactive) in assay [2] (Library stock concentration: 123 uM). Moreover, the p53-positive nuclei, normalised in assay [2] (Library stock concentration: 370 uM) is 0.164% (inactive); in assay [2] (Library stock concentration: 1.111 mM), 0.121% (inactive); in assay [2] (setting [16]), 0.00985% (inactive); in assay [2] (Library stock concentration: 3.333 mM) it was 0.39% (inactive); in assay [2] (setting [17]) it was 46.6% (active); in assay [2] (measured here: p53 positive nuclei at 24 h, Library stock concentration: 500 nM) it was 0.00877%. Besides, the p53-positive nuclei, normalised was -0.00152% in assay [2] (measured here: p53 positive nuclei at 24 h, Library stock concentration: 1.5 uM); 0.0386% in assay [2] (measured here: p53 positive nuclei at 24 h, Library stock concentration: 4.6 uM); -0.00721% in assay [2] (measured here: p53 positive nuclei at 24 h, Library stock concentration: 13.7 uM); 0.497% in assay [2] (measured here: p53 positive nuclei at 24 h, Library stock concentration: 41 uM); 0.0549% in assay [2] (measured here: p53 positive nuclei at 24 h, Library stock concentration: 123 uM); -0.0579% in assay [2] (measured here: p53 positive nuclei at 24 h, Library stock concentration: 370 uM). Moreover, the p53-positive nuclei, normalised in assay [2] (measured here: p53 positive nuclei at 24 h, Library stock concentration: 1.111 mM) is 0.00745%; in assay [2] (setting [21]) it was -0.237%; in assay [2] (measured here: p53 positive nuclei at 24 h, Library stock concentration: 3.333 mM), 0.112%; in assay [2] (setting [22]) it was 76.7%.

Turning to `CC/C=C\C/C=C\C/C=C\C/C=C\C/C=C\CCCCCC(=O)O`, the nuclei count, normalised in assay [1] (setting [23]) was 100%; in assay [1] (setting [24]), 102%. The p53-positive nuclei, normalised was 0.209% (inactive) in assay [2] (concentration not given here) and -0.0279% in assay [2] (setting [25]).

As for `CC(Oc1ccc2c(c1)OCO2)C(=O)N(Cc1nccn1C)C(C)C` (stereo unspecified), the nuclei count, normalised in assay [1] (setting [23]) was determined as 101%; in assay [1] (setting [24]), 109%. Further, the values for the p53-positive nuclei, normalised in assay [2] (concentration not given here) and in assay [2] (setting [25]) were -0.128% (inactive) and 0.148%, respectively.

With `CCCCc1ccc(N=CNO)c(C)c1`, the nuclei count, normalised turned out to be 102% in assay [1] (setting [3]); 87.8% in assay [1] (setting [4]); 104% in assay [1] (setting [5]); 97.5% in assay [1] (setting [7]); 112% in assay [1] (setting [23]); 102% in assay [1] (setting [8]). Besides, the nuclei count, normalised in assay [1] (setting [9]) was 96.8%; in assay [1] (setting [10]), 107%; in assay [1] (setting [12]), 103%; in assay [1] (setting [24]), 114%. For the same compound, the p53-positive nuclei, normalised in assay [2] (setting [13]) was -0.0421% (inactive); in assay [2] (setting [14]), -0.0681% (inactive); in assay [2] (setting [15]) it was -0.128% (inactive); in assay [2] (setting [17]), -0.158% (inactive); in assay [2] (concentration not given here) it was -0.0134% (inactive); in assay [2] (setting [18]), -0.116%. The p53-positive nuclei, normalised was 0.0745% in assay [2] (setting [19]), 0.0465% in assay [2] (setting [20]), 0.123% in assay [2] (setting [22]) and -0.0878% in assay [2] (setting [25]).
